This note sets out measurements from PubChem BioAssay (EPA / NIEHS).

A short description of test [1]: ATG_TAL_CIS: Attagene CIS-FACTORIAL HepG2 Assay for human TAL Basal Promoter (AID 2282966; active means hit-call score of the fitted dose curve at least 0.9, where 1 is the maximum; inactive means score below 0.9;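 further: background control endpoint measuring basal TAL promoter reporter mRNA not a specific factor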). The conditions noted are these: HepG2 Attagene cis-factorial TAL promoter reporter; actives raise or lower the signal. In outline:
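Transiently transfected HepG2 (cis-regulated reporter units), 24 h treatment, mRNA read by fluorescent CE after RT-PCR; bidirectional fit, DMSO baseline.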

The target of test [2] is Nuclear receptor subfamily 1 group I member 3 (Homo sapiens) (UniProt Q14994). As to the kind of experiment: ATG_CAR_TRANS: Attagene TRANS-FACTORIAL HepG2 Assay for human Constitutive Androstane Receptor (CAR) (AID 2282969).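 Further: activators raise reporter mRNA above DMSO so AC50 marks induction.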 The settings on record: HepG2 Attagene TRANS-FACTORIAL CAR reporter. In outline: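 Transiently transfected HepG2, multiplex TRANS reporters (CAR-Gal4 chimera driving GAL4-UAS reporter). 24 h dosing. Readout: reporter transcript by RT-PCR + capillary electrophoresis, fluorescence intensity; positive direction vs DMSO.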
Chain of Nuclear receptor subfamily 1 group I member 3 (Homo sapiens) (Q14994 whole entry, looked up, the tested form may be a part): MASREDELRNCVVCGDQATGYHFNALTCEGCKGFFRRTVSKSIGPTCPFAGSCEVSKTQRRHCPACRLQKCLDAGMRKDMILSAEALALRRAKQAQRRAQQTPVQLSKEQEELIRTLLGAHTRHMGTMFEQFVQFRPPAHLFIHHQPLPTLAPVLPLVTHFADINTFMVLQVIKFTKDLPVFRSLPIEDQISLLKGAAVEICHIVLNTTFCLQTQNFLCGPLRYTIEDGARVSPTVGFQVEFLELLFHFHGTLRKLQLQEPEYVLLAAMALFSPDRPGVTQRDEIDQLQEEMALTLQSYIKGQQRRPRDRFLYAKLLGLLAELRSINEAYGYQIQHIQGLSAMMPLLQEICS

Test [3] deals with X-box-binding protein 1 (Homo sapiens) (UniProt P17861). As to the kind of experiment: ATG_Xbp1_CIS: Attagene CIS-FACTORIAL HepG2 Assay for human X-box Binding Protein 1 (XBP1) (AID 2282972; active means hit-call score of the fitted dose curve at least 0.9, where 1 is the maximum; inactive means score below 0.9). The conditions noted are these: HepG2 XBP1 cis-element reporter, Attagene multiplex; actives raise or lower the signal. An outline of the steps: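 Human hepatoma HepG2, cis-element reporter system, 24 h treatment; mRNA quantified by RT-PCR/CE fluorescence; fit relative to DMSO.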
Chain of X-box-binding protein 1 (Homo sapiens) (P17861 whole entry, looked up): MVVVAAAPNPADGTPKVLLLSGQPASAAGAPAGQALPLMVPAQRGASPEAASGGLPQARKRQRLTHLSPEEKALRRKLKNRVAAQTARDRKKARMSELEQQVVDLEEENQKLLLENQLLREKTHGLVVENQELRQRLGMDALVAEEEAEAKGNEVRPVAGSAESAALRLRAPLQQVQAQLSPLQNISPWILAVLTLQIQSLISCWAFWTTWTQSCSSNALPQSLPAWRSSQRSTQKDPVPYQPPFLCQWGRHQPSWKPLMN

The nature of test [4]: ATG_M_06_TRANS: Attagene TRANS-FACTORIAL HepG2 Assay for M06 Transcription Factor (Internal Marker) (AID 2282983). The conditions noted are these: HepG2 Attagene TRANS M06 internal marker reporter. An outline of the steps: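 In this multiplexed HepG2 system, compounds are incubated 24 h with cells carrying GAL4-UAS reporter units. Reporter RNA is amplified and resolved by capillary electrophoresis, and induction is scored against DMSO.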

A short description of test [5]: ATG_M_32_TRANS: Attagene TRANS-FACTORIAL HepG2 Assay for M32 Transcription Factor (Internal Marker) (AID 2282984).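 Further: transcript level of a background control reporter unit measured by RT-PCR and capillary electrophoresis.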 The conditions noted are these: HepG2 Attagene TRANS M32 internal marker reporter. An outline of the steps:
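Internal-marker readout from a multiplexed transcription reporter panel. HepG2 cells were transfected with GAL4-UAS reporter units, treated 24 hours, and reporter transcript levels determined by fluorescence after RT-PCR and capillary separation.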

The target in test [6] is Nuclear receptor subfamily 4 group A member 2 (Homo sapiens) (UniProt P43354). Kind of test: ATG_NURR1_TRANS: Attagene TRANS-FACTORIAL HepG2 Assay for human Nuclear Receptor Related Protein 1 (NURR1) (AID 2282985). The conditions noted are these: HepG2 Attagene TRANS reporter, mRNA readout. In outline:
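Endpoint: reporter mRNA increase relative to DMSO. HepG2 cells transfected with reporter units, treated 24 h; RNA processed by RT-PCR, labelling, HpaI digestion and capillary electrophoresis.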

For test [7], the target named is Transcriptional activator Myb (Homo sapiens) (UniProt P10242). Kind of test: ATG_Myb_CIS: Attagene CIS-FACTORIAL HepG2 Assay for human Myeloblastosis (Myb) Proto-Oncogene Transcription Factor (AID 2282986; active means hit-call score of the fitted dose curve at least 0.9, where 1 is the maximum; inactive means score below 0.9). The conditions noted are these: HepG2 Attagene CIS-FACTORIAL Myb reporter transcription; actives raise or lower the signal. An outline of the steps:
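Using HepG2 liver cells bearing transiently transfected cis-promoter reporter constructs, the assay measures induction or loss of reporter mRNA after 24 hours of dosing. Detection used fluorescently labeled RT-PCR products separated by capillary electrophoresis.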

Test [8] concerns the target Nuclear respiratory factor 1 (Homo sapiens) (UniProt Q16656). Kind of test: ATG_NRF1_CIS: Attagene CIS-FACTORIAL HepG2 Assay for human Nuclear Respiratory Factor 1 (NRF1) Orphan Gene (AID 2282987; active means hit-call score of the fitted dose curve at least 0.9, where 1 is the maximum; inactive means score below 0.9). The conditions noted are these: HepG2 NRF1 cis-element reporter, Attagene multiplex; actives raise or lower the signal. An outline of the steps: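 Reporter mRNA induction or loss in HepG2 cells after 24 h dosing; cis-regulated reporter constructs report endogenous transcription-factor activity. Quantified by RT-PCR/capillary electrophoresis fluorescence, DMSO-referenced.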

Test [9] can be described thus: ATG_VDRE_CIS: Attagene CIS-FACTORIAL HepG2 Assay for human Vitamin D Receptor Element (VDRE) (AID 2282968; active means hit-call score of the fitted dose curve at least 0.9, where 1 is the maximum; inactive means score below 0.9). The settings on record: HepG2 VDRE cis-reporter transcription, actives raise or lower the signal. An outline of the steps: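 Compounds were applied for 24 h to HepG2 cells transfected with promoter-regulated reporter units. Total RNA was reverse-transcribed, and reporter amplicons were fluorescently labelled and sized by capillary electrophoresis.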

Test [10] addresses Steroid hormone receptor ERR1 (Homo sapiens) (UniProt P11474). As to the kind of experiment: ATG_ERRa_TRANS: Attagene TRANS-FACTORIAL HepG2 Assay for human Estrogen-Related Receptor alpha (ERRa) (AID 2282971). The settings on record: HepG2 Attagene TRANS reporter, ERRa transactivation. In outline:
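HepG2 cells transiently transfected with multiplexed GAL4-UAS reporter units reading chimeric ERRa-Gal4 activity; 24 h compound exposure. Reporter mRNA measured by RT-PCR, 6-FAM labelling, HpaI digest and capillary electrophoresis; gain of signal fitted versus DMSO baseline.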

Test [11] in a line: ATG_M_19_TRANS: Attagene TRANS-FACTORIAL HepG2 Assay for M19 Transcription Factor (Internal Marker) (AID 2282974). The settings on record: HepG2 Attagene TRANS-FACTORIAL M19 internal marker reporter. An outline of the steps:
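Multiplexed TRANS format: HepG2 liver cells bearing transient GAL4-UAS reporter units, chemical treatment 24 h, reporter transcripts quantified by RT-PCR plus capillary electrophoresis. DMSO defines baseline.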

Test [12] concerns the target Glucocorticoid receptor (Homo sapiens) (UniProt P04150). Kind of test: ATG_GR_TRANS: Attagene TRANS-FACTORIAL HepG2 Assay for human Glucocorticoid Receptor (GR) (AID 2282978).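 Further: activators score as hits since higher reporter transcript over DMSO is fitted.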 The settings on record: HepG2 Attagene TRANS GR reporter, mRNA transcription. In outline: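 Transiently transfected HepG2 cells express chimeric NR-GAL4 proteins acting on GAL4-UAS reporter units. Compounds are applied for 24 h. mRNA induction over DMSO is measured by capillary electrophoresis.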

The target of test [13] is Oxysterols receptor LXR-alpha (Homo sapiens) (UniProt Q13133). Kind of test: ATG_LXRa_TRANS: Attagene TRANS-FACTORIAL HepG2 Assay for human Liver X Receptor alpha (LXRa) (AID 2282980). The settings on record: HepG2 Attagene TRANS reporter, LXRa transactivation. In outline:
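HepG2 cells were transiently transfected with multiplexed reporter units driven by chimeric LXRa–GAL4 fusion proteins, then dosed for 24 h. Reporter mRNA was quantified by RT-PCR, fluorescent labelling and capillary electrophoresis; gain of signal fitted against DMSO baseline.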

In test [14] the target is Oxysterols receptor LXR-beta (Homo sapiens) (UniProt P55055). As to the kind of experiment: ATG_LXRb_TRANS: Attagene TRANS-FACTORIAL HepG2 Assay for human Liver X Receptor beta (LXRb) (AID 2282981). The conditions noted are these: HepG2 Attagene TRANS GAL4-LXRb reporter, mRNA. In outline: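 Multiplexed reporter assay, HepG2, 24 h dosing. Fluorescence of labelled RT-PCR products after capillary electrophoresis gives transcript level; positive fitting direction relative to DMSO.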
Chain of Oxysterols receptor LXR-beta (Homo sapiens) (P55055 whole entry, looked up, the tested form may be a part): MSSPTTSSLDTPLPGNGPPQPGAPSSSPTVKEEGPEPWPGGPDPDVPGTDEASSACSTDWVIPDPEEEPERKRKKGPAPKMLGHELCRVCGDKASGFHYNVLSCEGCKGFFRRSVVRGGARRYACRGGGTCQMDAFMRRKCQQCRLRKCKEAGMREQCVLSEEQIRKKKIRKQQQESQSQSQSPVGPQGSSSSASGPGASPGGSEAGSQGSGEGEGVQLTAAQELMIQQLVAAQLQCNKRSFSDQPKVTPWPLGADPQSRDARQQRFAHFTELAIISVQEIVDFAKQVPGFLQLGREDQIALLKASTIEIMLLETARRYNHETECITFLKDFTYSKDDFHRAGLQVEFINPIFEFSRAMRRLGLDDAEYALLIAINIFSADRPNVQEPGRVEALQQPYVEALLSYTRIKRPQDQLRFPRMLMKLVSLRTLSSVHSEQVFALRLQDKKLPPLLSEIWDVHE

Test [15] has as its target Hepatocyte nuclear factor 4-alpha (Homo sapiens) (UniProt P41235). As to the kind of experiment: ATG_HNF4a_TRANS: Attagene TRANS-FACTORIAL HepG2 Assay for human Hepatocyte Nuclear Factor 4 alpha (HNF4a) (AID 2282982). The settings on record: HepG2 HNF4a transactivation reporter, mRNA readout. In outline:
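Endpoint reflects transcriptional activation of a GAL4-UAS reporter by an HNF4a-GAL4 chimera in transfected HepG2 cells, 24 h post-dosing. Fluorescence from RT-PCR products separated by capillary electrophoresis; DMSO baseline.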

A short description of test [16]: ATG_GAL4_TRANS: Attagene TRANS-FACTORIAL HepG2 Assay for GAL4 (Internal Marker) (AID 2282976). The settings on record: HepG2 Attagene TRANS GAL4 internal marker reporter. In outline: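 HepG2 cells transiently transfected with multiplexed GAL4-UAS reporter constructs were dosed for 24 h. Reporter mRNA was measured by RT-PCR, 6-FAM primer extension, HpaI digestion and capillary electrophoresis, and gain of signal was fitted relative to DMSO.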

The target in test [17] is Estrogen receptor (Homo sapiens) (UniProt P03372). As to the kind of experiment: ATG_ERa_TRANS: Attagene TRANS-FACTORIAL HepG2 Assay for human Estrogen Receptor alpha (ERa) (AID 2282970). The settings on record: HepG2 Attagene TRANS ERa GAL4 reporter, mRNA. An outline of the steps: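 One of 30 multiplexed endpoints from a HepG2 TRANS system, this one reports ERa-Gal4-driven reporter mRNA. Transcripts were quantified 24 hours post-dosing by fluorescent RT-PCR and capillary electrophoresis, with activity scored as induction over DMSO.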

The target of test [18] is Bile acid receptor (Homo sapiens) (UniProt Q96RI1). Kind of test: ATG_FXR_TRANS: Attagene TRANS-FACTORIAL HepG2 Assay for Farnesoid X Receptor (FXR) (AID 2282979).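 Further: hits raise reporter mRNA above DMSO so AC50 marks FXR activation.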 The settings on record: HepG2 Attagene TRANS FXR-GAL4 reporter transcription. In outline: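 HepG2 cells transiently transfected with reporter constructs in which a chimeric FXR-GAL4 protein drives a GAL4-UAS reporter; 24 h compound exposure. Reporter mRNA measured by RT-PCR, FAM labelling, HpaI digestion and capillary electrophoresis; gain-of-signal versus DMSO.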

Test [19] concerns the target Estrogen-related receptor gamma (Homo sapiens) (UniProt P62508). Kind of test: ATG_ERRg_TRANS: Attagene TRANS-FACTORIAL HepG2 Assay for human Estrogen-Related Receptor gamma (ERRg) (AID 2282977).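 Further: hits increase reporter signal over DMSO so potencies reflect activators.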 The conditions noted are these: HepG2 Attagene TRANS reporter, ERRg transactivation. In outline:
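Induction of reporter transcripts through a chimeric NR-Gal4 protein is quantified in transfected human HepG2 liver cells after 24 h chemical exposure, using RT-PCR with capillary electrophoresis detection and DMSO as baseline.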

Records with an inconclusive call do not appear. Activity calls are given as the source filed them. How the source made its calls, unless noted: active means hit-call score of the fitted dose curve at least 0.9, where 1 is the maximum; inconclusive means response in the unintended direction; inactive means score below 0.9.

Chain of Steroid hormone receptor ERR1 (Homo sapiens) (P11474 whole entry, looked up, the tested form may be a part): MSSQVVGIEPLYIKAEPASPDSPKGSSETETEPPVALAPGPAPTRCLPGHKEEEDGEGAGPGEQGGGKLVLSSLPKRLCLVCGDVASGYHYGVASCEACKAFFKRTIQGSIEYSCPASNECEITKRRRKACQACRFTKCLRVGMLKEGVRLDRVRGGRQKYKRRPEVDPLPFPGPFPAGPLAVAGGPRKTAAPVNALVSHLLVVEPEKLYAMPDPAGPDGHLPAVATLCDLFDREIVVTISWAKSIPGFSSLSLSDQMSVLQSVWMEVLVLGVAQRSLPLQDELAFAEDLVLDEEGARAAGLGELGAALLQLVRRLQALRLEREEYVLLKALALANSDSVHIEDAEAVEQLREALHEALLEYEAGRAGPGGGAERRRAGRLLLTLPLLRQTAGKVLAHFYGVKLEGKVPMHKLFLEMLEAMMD
Chain of Nuclear receptor subfamily 4 group A member 2 (Homo sapiens) (P43354 whole entry, looked up): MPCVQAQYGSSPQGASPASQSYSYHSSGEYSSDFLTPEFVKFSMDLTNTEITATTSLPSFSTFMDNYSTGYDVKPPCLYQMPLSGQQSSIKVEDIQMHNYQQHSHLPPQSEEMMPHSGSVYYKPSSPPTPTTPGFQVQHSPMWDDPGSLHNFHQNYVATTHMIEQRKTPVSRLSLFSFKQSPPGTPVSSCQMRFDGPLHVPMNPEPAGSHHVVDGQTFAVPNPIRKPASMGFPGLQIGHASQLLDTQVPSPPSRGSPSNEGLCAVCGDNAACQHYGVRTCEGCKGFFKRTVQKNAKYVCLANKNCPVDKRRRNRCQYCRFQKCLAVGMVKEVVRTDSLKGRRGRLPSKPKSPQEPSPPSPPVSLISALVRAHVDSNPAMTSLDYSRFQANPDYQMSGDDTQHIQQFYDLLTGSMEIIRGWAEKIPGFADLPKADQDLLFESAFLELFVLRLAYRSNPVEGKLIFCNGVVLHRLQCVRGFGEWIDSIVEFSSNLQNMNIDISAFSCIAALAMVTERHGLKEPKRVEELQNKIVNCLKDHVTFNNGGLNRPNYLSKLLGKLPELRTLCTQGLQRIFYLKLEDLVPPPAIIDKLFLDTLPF
Chain of Transcriptional activator Myb (Homo sapiens) (P10242 whole entry, looked up): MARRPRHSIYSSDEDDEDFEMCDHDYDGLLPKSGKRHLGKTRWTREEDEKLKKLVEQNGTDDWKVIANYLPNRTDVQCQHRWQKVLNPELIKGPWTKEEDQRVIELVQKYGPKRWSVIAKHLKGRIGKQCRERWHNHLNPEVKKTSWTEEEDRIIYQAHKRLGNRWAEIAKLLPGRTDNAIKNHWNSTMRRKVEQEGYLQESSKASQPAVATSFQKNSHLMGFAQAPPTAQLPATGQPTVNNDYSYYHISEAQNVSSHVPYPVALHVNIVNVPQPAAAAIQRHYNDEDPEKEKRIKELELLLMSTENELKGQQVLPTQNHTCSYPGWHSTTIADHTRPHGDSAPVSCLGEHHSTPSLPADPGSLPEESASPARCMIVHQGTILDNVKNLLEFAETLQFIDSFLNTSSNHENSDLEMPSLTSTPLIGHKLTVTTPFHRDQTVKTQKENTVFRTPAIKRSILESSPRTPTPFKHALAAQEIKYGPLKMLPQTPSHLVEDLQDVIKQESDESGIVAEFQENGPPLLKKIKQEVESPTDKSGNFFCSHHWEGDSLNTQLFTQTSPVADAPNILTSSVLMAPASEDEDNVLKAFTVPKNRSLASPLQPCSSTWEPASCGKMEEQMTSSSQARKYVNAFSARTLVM
Chain of Hepatocyte nuclear factor 4-alpha (Homo sapiens) (P41235 whole entry, looked up, the tested form may be a part): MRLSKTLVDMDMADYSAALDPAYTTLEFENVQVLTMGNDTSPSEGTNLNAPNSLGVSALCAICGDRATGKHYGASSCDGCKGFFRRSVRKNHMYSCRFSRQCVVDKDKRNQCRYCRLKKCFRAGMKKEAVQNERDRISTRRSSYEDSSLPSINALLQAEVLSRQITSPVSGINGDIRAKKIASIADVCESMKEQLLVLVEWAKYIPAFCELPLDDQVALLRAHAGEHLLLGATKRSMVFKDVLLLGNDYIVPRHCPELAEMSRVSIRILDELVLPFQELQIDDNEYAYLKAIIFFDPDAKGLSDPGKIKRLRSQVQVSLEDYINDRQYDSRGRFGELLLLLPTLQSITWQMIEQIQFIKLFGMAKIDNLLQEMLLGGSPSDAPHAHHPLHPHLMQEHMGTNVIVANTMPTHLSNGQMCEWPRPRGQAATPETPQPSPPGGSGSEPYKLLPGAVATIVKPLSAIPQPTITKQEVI
Chain of Nuclear respiratory factor 1 (Homo sapiens) (Q16656 whole entry, looked up): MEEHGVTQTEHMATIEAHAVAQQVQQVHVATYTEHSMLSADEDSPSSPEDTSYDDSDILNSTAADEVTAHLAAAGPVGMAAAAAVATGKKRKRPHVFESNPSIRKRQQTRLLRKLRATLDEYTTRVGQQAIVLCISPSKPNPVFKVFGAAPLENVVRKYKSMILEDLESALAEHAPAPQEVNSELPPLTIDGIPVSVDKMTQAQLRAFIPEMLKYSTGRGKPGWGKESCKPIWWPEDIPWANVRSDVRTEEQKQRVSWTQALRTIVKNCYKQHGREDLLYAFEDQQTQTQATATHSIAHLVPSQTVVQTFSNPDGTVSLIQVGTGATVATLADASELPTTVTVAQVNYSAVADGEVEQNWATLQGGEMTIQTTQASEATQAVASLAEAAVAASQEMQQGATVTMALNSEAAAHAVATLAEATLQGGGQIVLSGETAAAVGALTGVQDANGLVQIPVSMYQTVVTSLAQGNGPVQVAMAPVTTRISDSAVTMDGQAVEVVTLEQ
Chain of Glucocorticoid receptor (Homo sapiens) (P04150 whole entry, looked up, the tested form may be a part): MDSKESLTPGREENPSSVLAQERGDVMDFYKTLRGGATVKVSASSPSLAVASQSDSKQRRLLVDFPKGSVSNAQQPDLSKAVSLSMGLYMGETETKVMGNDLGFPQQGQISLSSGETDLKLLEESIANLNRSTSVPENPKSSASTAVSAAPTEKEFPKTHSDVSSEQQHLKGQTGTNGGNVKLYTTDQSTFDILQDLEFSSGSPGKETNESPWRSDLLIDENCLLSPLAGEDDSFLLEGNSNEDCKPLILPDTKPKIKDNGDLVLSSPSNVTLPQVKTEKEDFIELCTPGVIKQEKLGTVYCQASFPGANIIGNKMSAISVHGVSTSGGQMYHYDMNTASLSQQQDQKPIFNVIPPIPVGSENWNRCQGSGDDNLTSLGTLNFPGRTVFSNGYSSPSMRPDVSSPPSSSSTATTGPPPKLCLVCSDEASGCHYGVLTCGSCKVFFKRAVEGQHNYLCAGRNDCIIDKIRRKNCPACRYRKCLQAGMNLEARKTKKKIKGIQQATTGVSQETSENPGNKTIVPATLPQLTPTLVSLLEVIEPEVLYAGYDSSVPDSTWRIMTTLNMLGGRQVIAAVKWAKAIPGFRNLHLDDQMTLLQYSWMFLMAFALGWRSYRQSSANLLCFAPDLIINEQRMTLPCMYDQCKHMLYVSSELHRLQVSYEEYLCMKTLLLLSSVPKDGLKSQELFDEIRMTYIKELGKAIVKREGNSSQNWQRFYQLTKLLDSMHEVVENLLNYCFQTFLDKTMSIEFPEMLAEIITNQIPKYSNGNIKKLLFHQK
Chain of Oxysterols receptor LXR-alpha (Homo sapiens) (Q13133 whole entry, looked up, the tested form may be a part): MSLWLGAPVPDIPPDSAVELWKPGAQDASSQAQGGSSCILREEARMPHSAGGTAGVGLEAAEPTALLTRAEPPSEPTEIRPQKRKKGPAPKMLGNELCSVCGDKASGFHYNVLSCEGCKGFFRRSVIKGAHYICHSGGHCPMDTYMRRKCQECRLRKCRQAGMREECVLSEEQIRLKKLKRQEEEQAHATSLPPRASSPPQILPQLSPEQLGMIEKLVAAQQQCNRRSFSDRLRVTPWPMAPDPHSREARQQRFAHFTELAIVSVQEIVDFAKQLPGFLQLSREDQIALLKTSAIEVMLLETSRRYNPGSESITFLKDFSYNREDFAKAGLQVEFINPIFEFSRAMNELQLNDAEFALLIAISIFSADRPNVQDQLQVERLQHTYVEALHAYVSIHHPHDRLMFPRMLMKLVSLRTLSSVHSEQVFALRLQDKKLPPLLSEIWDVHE

Turning to `CC1(CO)CN(c2ccccc2)NC1=O` (stereo not drawn), the molecule was classed as inactive in [1], in test [2], in test [3], in test [4], in [5] and in [6]. In addition, the molecule was classed as inactive in test [7] and in test [8].
In the case of `CCc1ccc(C=O)cc1`, the molecule was classed as inactive in test [1], in test [9], in test [2], in [10], in [3] and in test [11]. The molecule was called inactive in test [12], in test [13], in [14], in test [15], in [4] and in [5]. For the same molecule, the outcome in test [6] and in [7] was inactive.
Consider `CCO[Si](CCCS)(OCC)OCC`, for which the molecule was called inactive in test [1], in test [3], in test [11], in test [16], in test [12] and in test [14]. Also, the outcome in [15], in test [7] and in test [8] was inactive.
On to `CC(=O)OCCC(C)CC(C)(C)C` (stereo not drawn), for which the call in [1], in test [9], in test [17], in [3], in test [12] and in [18] was inactive. For the same molecule, the call in test [4], in test [6], in test [7] and in test [8] was inactive.
On to `CCn1c2ccccc2c2cc(N)ccc21`, for which the result in test [1], in test [17], in test [10], in test [3], in test [13] and in test [4] was inactive. Moreover, the outcome in [5], in [6], in test [7] and in test [8] was inactive.
A word on the AC50: it is the concentration at which the activity in the assay is half-maximal. Turning to `CC(C)C[C@H]1C(=O)N2CCC[C@H]2[C@]2(O)O[C@](NC(=O)[C@@H]3C=C4c5cccc6[nH]c(Br)c(c56)C[C@H]4N(C)C3)(C(C)C)C(=O)N12`, the AC50 in test [1] was 2190 nM (active); in test [9] it was 1300 nM (active); in test [6], 5670 nM (active). For the same molecule, the molecule was called inactive in [10], in test [3], in test [11], in test [19], in [12] and in test [5].
With `OCCOc1cccc(OCCO)c1`, the molecule was called inactive in test [1], in [9], in test [10], in test [3], in test [11] and in test [14]. Further, the molecule was called inactive in test [15] and in [8].
